# From PubChem BioAssay (NCI)
# About 83,000 compounds went through this panel and 20% of them were active in at least one assay; those are over-represented in the sample as a whole.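 48-hour exposure, single concentration, 96-well plates; percent growth endpoint where 0 means no net growth. Active: below 10.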 Active and inactive are the calls of the source.
# Test system: MDA-MB-468 breast
# Assay: NCI-60 one-dose screen, 48 h (100 = growth as untreated, 0 = no growth, -100 = all killed)
# Conditions: 10 µM unless noted
row,Structure (SMILES),growth
1,N#C/C(=C\c1cccc2cnccc12)n1nnc2cccc(F)c21,31.9% (inactive)
2,CN1CCN(c2ccc3nc(-c4ccc5nc(-c6ccc(OCCC(C)(C)C)cc6)[nH]c5c4)[nH]c3c2)CC1,-17.9% (active)
3,CCOC(=O)c1nn(C2CCCCO2)c2ccc(NC(=O)CSc3nc4ccccc4c(=O)[nH]3)cc12 (stereo not drawn),95.7% (inactive)
4,N#Cc1c(NC(=O)c2ccc(Br)cc2)sc2c1CCCC2,19.5% (inactive)
5,COc1ccc2[nH]cc(/C=N/Nc3ccnc4cc(Cl)ccc34)c2c1,-80.8% (active)
6,Cc1nc2sc(C(=O)Nc3ccccc3)c(N)c2cc1C(=O)/C=C/c1ccccc1,2.08% (active)
7,CC(=O)c1cccc(NS(=O)(=O)c2cccc(C(=O)Nc3ccc(Br)cc3)c2)c1,1.14% [25 µM] (active)
8,CCOC(=O)c1nnn(Cc2cc(=O)oc3ccc(O)cc23)c1C,108% (inactive)
9,O=C(CCc1nnco1)c1nc2ccc([N+](=O)[O-])cc2[nH]1,113% (inactive)
10,CNc1cccc2c1C(=O)c1cccc(N)c1C2=O,46.1% (inactive)
11,COc1ccc(C(=O)c2cc(OC)c(OC)c(OC)c2)cc1/C=C/C(=O)c1cc(OC)c(OC)c(OC)c1,73% (inactive)
12,CN(C)c1ccc(-c2ccc3[nH]c(=O)nc(-c4ccc(F)cc4)c3c2)cn1,1.22% (active)
13,O/N=C/c1cccs1,106% (inactive)
